The panel holds about 83,000 compounds, 20% with a hit somewhere; the sample as a whole holds those more often.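 Treatment: one concentration, 48 hours, 96-well format. Scoring: percent growth, with anything below 10 considered active.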 Unmarked numbers belong to inactive results. The source made the active and inactive calls.

Test in all cases: NCI-60 one-dose screen, 48 h (100 = growth as untreated, 0 = no growth, -100 = all killed)
Assay [1] concerns SK-MEL-2 melanoma. Conditions: 10 µM unless noted.
The test system of assay [2] is EKVX NSCLC. Conditions: 10 µM unless noted.
In assay [3] the test system is SN12C renal. Conditions: 10 µM unless noted.
Assay [4] deals with UO-31 renal. The settings on record: 10 µM unless noted.
Assay [5] relates to TK-10 renal. Conditions: 10 µM unless noted.
Assay [6] has as its system ACHN renal. Conditions: 10 µM unless noted.
Assay [7] has as its system CAKI-1 renal. The settings on record: 10 µM.
Assay [8] relates to CCRF-CEM leukemia. Conditions: 10 µM unless noted.
Assay [9] has as its system MOLT-4 leukemia. The settings on record: 10 µM unless noted.
Assay [10] deals with SR leukemia. Conditions: 10 µM unless noted.
The test system of assay [11] is RPMI-8226 leukemia. The settings on record: 10 µM unless noted.
Assay [12] concerns OVCAR-8 ovarian. Conditions: 10 µM unless noted.
In assay [13] the test system is OVCAR-5 ovarian. Conditions: 10 µM unless noted.
The test system of assay [14] is OVCAR-4 ovarian. Conditions: 10 µM unless noted.
The test system of assay [15] is SK-OV-3 ovarian. Conditions: 10 µM unless noted.
Assay [16] concerns IGROV1 ovarian. Conditions: 10 µM unless noted.
In assay [17] the test system is OVCAR-3 ovarian. Conditions: 10 µM unless noted.
Assay [18] deals with HS 578T breast. Conditions: 10 µM unless noted.
Assay [19] concerns NCI/ADR-RES ovarian. The settings on record: 10 µM unless noted.

For the molecule `COC[C@@]1(C)CC[C@]2(C)CC[C@]3(C)C(=CC[C@@H]4[C@@]5(C)CCCNC(C)(C)[C@@H]5CC[C@]43C)C2C1` (stereo partly specified), the growth in assay [1] was 78.1%; in assay [2] it was 76.9%; in [3] it was 51.6%; in [4], 90.4%; in assay [5] it was 110%; in [6], 87.1%. Also, the growth in assay [7] was 71.7%; in assay [8], 47.7%; in assay [9], 34.1%; in [10], 4.07% (active); in assay [11], 21.3%; in assay [12], 88.6%. For the same molecule, the growth in [13] was 80%; in assay [14], 65.6%; in assay [15], 104%; in assay [16] it was 52.3%; in [17] it was 78.3%; in [18], 78.5%. Moreover, in assay [19], the growth is 72.6%.

Turning to `CN(C)CCn1c2ccc(N)cc2c2nc3ccccc3nc21`, the growth was 54.6% in [1]; 40.6% in assay [2]; 25.6% in assay [3]; 23% in [4]; 60.2% in assay [5]; 13.9% in [6]. Besides, the growth in [7] was 28.6%; in assay [8] it was 29.5%; in [9] it was 8.1% (active); in assay [10] it was 33.3%; in [11] it was 24.6%; in assay [12], 35.7%. For the same molecule, the growth in [13] was 41%; in assay [14], 53.5%; in [15] it was 37.4%; in assay [16] it was 23.2%; in [17], 37%; in assay [18], 76.2%. For the same molecule, the growth in [19] is 28.1%.

For the molecule `CCOC(=O)c1c(NCC(=O)Nc2ccc(Br)cc2)sc2c1CCCC2`, the growth was 68.7% in [1]; 76% in assay [2]; 18.2% in assay [3]; 54.3% in assay [4]; 81.4% in assay [5]; 14.8% in [6]. In addition, the growth is 27% in [7]; 18.2% in assay [8]; 16.8% in [9]; 43.8% in [10]; 27% in assay [11]; 36.5% in [12]. Also, the growth in [13] is 27.2%; in [14], 35.5%; in assay [15], 66.9%; in assay [16], 22%; in [17], 10.3%; in assay [19], 25.2%.

Take `CN(c1ccc(Br)cc1)S(=O)(=O)c1ccc(-c2cnc(C3CC3)o2)cc1`: the growth in assay [1] was 69.5%; in [2], 43.1%; in assay [3], 30.2%; in assay [4], 44.4%; in [5], 87.6%; in assay [6], 38.9%. Moreover, the growth in assay [7] was 36.9%; in [8], 18%; in [9], 23.5%; in assay [10] it was 34.4%; in assay [11], 15.9%; in assay [12], 33.2%. Further, the growth in assay [13] is 46.7%; in [14], 70.1%; in [15] it was 73.7%; in assay [16], 29.9%; in assay [17] it was 23.7%; in assay [18], 35.8%. Moreover, the growth in assay [19] is 2.5% (active).

Regarding `O=C(Nc1cccc(Cl)c1)Nc1nc2ccc([N+](=O)[O-])cc2s1`, the growth was -24.1% (active) in assay [1]; 10% in assay [2]; 4.02% (active) in [3]; 7.26% (active) in assay [4]; -2.79% (active) in [5]; 5.59% (active) in assay [6]. Moreover, the growth is 3.38% (active) in assay [7]; 9.48% (active) in assay [8]; 2.36% (active) in assay [9]; 2.1% (active) in assay [10]; 3.45% (active) in assay [11]; 7.34% (active) in [12]. For the same molecule, the growth is 26.5% in assay [13]; 4.33% (active) in [14]; -1.18% (active) in assay [15]; 14.8% in assay [16]; 9.51% (active) in assay [17]; -5.35% (active) in assay [18]. Moreover, the growth in assay [19] was 2.96% (active).

For `COc1ccc(CN2C(=O)/C(=C/c3nc(CO)cs3)SC2=S)cc1`, the growth is 98.2% in [1]; 100% in [2]; 93% in assay [3]; 67% in [4]; 65.6% in [5]; 99.6% in [6]. For the same molecule, the growth was 77% in assay [7]; 61.1% in [8]; 76.7% in assay [9]; 33.8% in [10]; 18.5% in [11]; 96.7% in [12]. For the same molecule, the growth was 107% in assay [13]; 107% in assay [14]; 109% in assay [15]; 89.9% in assay [16]; 80.8% in assay [17]; 101% in assay [18]. For the same molecule, in [19], the growth was 97.8%.

For `CN(C)c1ncc(/C=C2\SC(=S)N(Cc3ccccc3Cl)C2=O)s1`, the growth is 86% in assay [1]; 81.7% in [2]; 68.7% in [3]; 47.7% in assay [4]; 96.7% in assay [5]; 76.2% in assay [6]. Also, the growth was 79.1% in assay [7]; 77.3% in [8]; 82% in assay [9]; 87.8% in assay [10]; 86.3% in [11]; 95.8% in assay [12]. For the same molecule, the growth is 87.9% in [13]; 2.09% (active) in assay [14]; 107% in assay [15]; 70.8% in assay [16]; 26.8% in [17]; 101% in assay [18]. The growth in assay [19] was 90.8%.

As to `C=C(C)[C@@H]1CC[C@]2(C(=O)ON)CC[C@]3(C)[C@H](CC[C@@H]4[C@@]5(C)C/C(=C/c6ccc(Br)cc6)C(=O)C(C)(C)[C@@H]5CC[C@]43C)[C@@H]12`, the growth in assay [1] was 88.8%; in [2] it was 60.5%; in [3], 71.5%; in assay [4] it was 63.7%; in assay [5], 105%; in assay [6], 76%. The growth in assay [7] was 50%; in assay [8] it was 67.8%; in assay [9], 47.3%; in [10] it was 76.2%; in [11], 62.2%; in assay [12], 68.7%. Moreover, the growth is 86.5% in [13]; 75.5% in assay [14]; 98.6% in assay [15]; 90.4% in assay [16]; 78% in [17]; 88.2% in assay [18]. The growth in assay [19] was 74.9%.

The values are drawn from PubChem BioAssay (NCI).
